High-throughput results: PubChem, National Center for Advancing Translational Sciences (NCATS)
The list is not random: actives were taken first. Their share in the collection is about 4.3%.
MCF10A rereplic: DNA re-replication induction in MCF 10a cells | MCF 10A DNA re-replication, Hoechst nuclear intensity, 48 h | Potency, µM (titrated, usually from 46.1 µM), hits mostly activators | hit rate 2.9% among 350,000; also: nearly all actives have a fitted effect of over 50% in size
SW480 rerep: DNA re-replication induction in SW480 cells | SW480 DNA re-replication, Hoechst DNA content imaging, 48 h | Potency, µM (titrated, usually from 46.1 µM), most hits filed as activators | hit rate 1.8% among 340,000 | AID 624297; also: nearly all actives have a fitted effect of over 55% in size
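Readout is total intensity of Hoechst-stained nuclei, excited at 405 nm and collected at 500-530 nm. Compound treatment lasted 48 hr at 37 C in 5% CO2 before staining.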
Giardia kill: Giardia lamblia killing; AID 540267; activity change, % at 7.66 µM, hits read low; Giardia lamblia trophozoite viability; hit rate 0.15% among 340,000; in the data active = activity change below about -80%; inconclusive = between about -30% and that limit;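 also: parasites exposed to compound for two days anaerobically before the ATP read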
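Viability, read as ATP luminescence: trophozoites at 100 cells/well, compound added, 48 hrs anaerobic at 37 deg C, then 15-30 min room-temperature development before reading.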
uPA surface inh: blocks generation of uPA at the cell surface | cell surface uPA generation assay, qHTS | Potency, µM (titrated, usually from 38.3 µM), hits mostly inhibitors | hit rate 0.31% among 330,000; active = well fitted inhibition curve with a large enough effect; inconclusive = small, poorly fitted or top-dose-only effect; inactive = no such curve, though single readings can be large or run the other way; tested in mouse RAW 264.7 cells; also: nearly all actives have a fitted effect of over 55% in size
Large screens that a line does not name were inactive. Unless noted, calls follow the shape of the dose curve; as a rule, active = well fitted activation curve with a large enough effect; inconclusive = small, poorly fitted or top-dose-only effect; inactive = no such curve, though single readings can be large or run the other way.

Cc1cccc(-c2cnn(-c3cccc([N+](=O)[O-])c3)c2N)c1	none
O=C1/C(=N\S(=O)(=O)c2cccs2)C([n+]2ccccc2)=C([O-])c2ccccc21	SW480 rerep 11.6µM
COCc1cc(C)nc(SCc2ccccc2)c1C#N	none
COc1ccc(/C=N\N=C2/SC(CC(=O)O)C(=O)N2c2ccc(O)cc2)cc1 (configuration not stated)	MCF10A rereplic 16µM
Cc1ccc(CNC(=O)CCCCn2c(=O)[nH]c3ccsc3c2=O)cc1	none
CC1C(=O)C(C)C(c2cc(Br)ccc2O)NC1c1cc(Br)ccc1O (configuration not stated)	MCF10A rereplic 23µM, SW480 rerep inconclusive
COC(=O)c1ccc2c(c1O)C(=O)c1ccccc1C2=O	MCF10A rereplic inconclusive, SW480 rerep inconclusive, Giardia kill inconclusive
CC(Oc1ccccc1F)c1nnc(SCC(=O)NCc2ccc3c(c2)OCO3)o1 (configuration not stated)	none
COc1cc(/C=C2\CCCc3c2nc2ccccc2c3C(=O)O)cc([N+](=O)[O-])c1O	none
Cc1ccccc1CN1C(=O)c2ccccc2S1(=O)=O	MCF10A rereplic 23.1µM
O=C(O)c1ccccc1-c1ccc(C(F)(F)F)cc1	none (no result: Giardia kill, uPA surface inh)
CN[C@H]1CCc2cc(OC)c(OC)c(OC)c2-c2ccc(N(C)CC(OC)OC)c(=O)cc21	SW480 rerep inconclusive, uPA surface inh 3.5µM
O=C(CSc1cccc[n+]1[O-])c1cc2ccccc2o1	SW480 rerep 13µM
COc1ccc(-c2[nH]n(-c3ccc([N+](=O)[O-])cc3)c(=O)c2C=NCc2ccc(F)cc2)cc1	MCF10A rereplic inconclusive
CCCCC(Sc1ccc2nnc(-c3ccccn3)n2n1)C(=O)O (configuration not stated)	none (no result: MCF10A rereplic, SW480 rerep, uPA surface inh)
COCCN1C=C(C(=O)OC)C(c2cc(Br)c(OC)c(OC)c2)C(C(=O)OC)=C1	MCF10A rereplic inconclusive
COc1ccc(/C=C/C(=O)c2ccccc2O)cc1	SW480 rerep 0.103µM
Cc1ccc(C2=NCCn3c2c2ccccc2[n+]3[O-])cc1	Giardia kill -90
Cc1cc(N2C(=O)C3C4C=CC(C4)C3C2=O)ccc1NC(=O)c1cccs1 (configuration not stated)	none
CC(NC(=O)COc1ccc(N(C)S(=O)(=O)c2ccccc2)cc1)c1ccccc1 (configuration not stated)	uPA surface inh inconclusive
O=C1Nc2ccc(Br)cc2C1(O)c1ccccc1 (configuration not stated)	none
Cc1ccc(C2CC(=O)Nc3cc4c(cc32)OCCO4)s1 (configuration not stated)	none
COC(=O)c1ccc(CSC(=N)N)o1	MCF10A rereplic inconclusive, SW480 rerep inconclusive
COc1cc(/C=C2\CCCc3c2nc2ccccc2c3C(=O)O)cc(OC)c1O	SW480 rerep 25.9µM
O=C(N/N=C/c1cn(-c2cccs2)nc1-c1ccccc1)c1ccccc1Br	none
C[C@H](CCC(=O)O)[C@H]1CC[C@@H]2[C@H]3[C@@H](C[C@@H](O)[C@]21C)[C@]1(C)CC[C@H](O)C[C@@H]1C[C@@H]3O	none (no result: Giardia kill, uPA surface inh)
O=C(c1ccc(Cl)cc1)c1cccc(O)c1	none
CC(=O)Cc1nsc(NC(=O)c2ccc(-c3cccc(Cl)c3)o2)n1	MCF10A rereplic 10µM, SW480 rerep inconclusive, uPA surface inh inconclusive
O=C(c1ccc(Cl)cc1)C1CCCN(Cc2cccn2-c2ccccn2)C1 (configuration not stated)	none
CCOc1cc(/C=C2\N=C(SC(C)C(N)=O)N(c3ccc(OC(F)F)cc3)C2=O)ccc1O (configuration not stated)	MCF10A rereplic 10µM, SW480 rerep 18µM
CN(C)[C@H]1C(=O)C(C(=O)NCN2CCCC2)=C(O)[C@]2(O)C(=O)C3=C(O)c4c(O)cccc4[C@@](C)(O)[C@H]3C[C@@H]12	none (no result: Giardia kill, uPA surface inh)
Cc1ccc(-c2csc3nc(-c4ccncc4)[nH]c(=O)c23)cc1	MCF10A rereplic 18µM, SW480 rerep 5.2µM
COc1ccccc1/C=C/C(=O)NC(=S)NC(C)C	MCF10A rereplic inconclusive, SW480 rerep 16.4µM
c1ccc(C2OCCN2c2ccccc2)cc1 (configuration not stated)	none
O=P(O)(O)OC[C@H]1O[C@](O)(COP(=O)(O)O)[C@@H](O)[C@@H]1O	none (no result: Giardia kill, uPA surface inh)
COc1ccc(N(C)S(=O)(=O)c2cccc3cccnc23)c(OC)c1	MCF10A rereplic 8.2µM, SW480 rerep 20.6µM (no result: uPA surface inh)
NC(=O)N/N=C/c1cn(-c2ccccc2)nc1-c1cccnc1	uPA surface inh inconclusive
Cc1ccc(-c2cc(C(=O)N3CCCc4ccccc43)c3ccccc3n2)cc1	MCF10A rereplic 21µM, SW480 rerep inconclusive (no result: uPA surface inh)
Cc1sc(NC(=S)NC(=O)CCc2ccccc2)c(C(N)=O)c1C	MCF10A rereplic 0.13µM, SW480 rerep 0.29µM
CNc1cc(C)c(C#N)c2nc3ccccc3n12	SW480 rerep inconclusive
N#CC1=C(N)NC(=S)C(C(N)=O)C1c1ccccc1F (configuration not stated)	MCF10A rereplic inconclusive, SW480 rerep 21µM
Fc1ccccc1-c1ccc(/C=N/Nc2nc3ccccc3[nH]2)o1	MCF10A rereplic 18µM, SW480 rerep inconclusive, uPA surface inh 4µM
COCCCn1[nH]c2c3c(ccc2c1=O)C(=O)c1ccccc1C3=O	MCF10A rereplic inconclusive, SW480 rerep inconclusive, Giardia kill -93
Cc1nc(NCCOc2ccccc2)sc1C(=O)Nc1ccccc1	Giardia kill inconclusive
Cc1cc(C)nc(Nc2ccccc2F)n1	SW480 rerep 23µM
CN1C(=O)/C(=C/c2ccccc2Cl)Sc2ccc(C(=O)NCc3cccnc3)cc21	MCF10A rereplic 21µM
CC(=O)Nc1ccn(C2CC3OCC(NC(=O)C(NC(=O)OC(C)(C)C)C(C)OCc4ccccc4)C3O2)c(=O)n1 (configuration not stated)	none (no result: MCF10A rereplic, SW480 rerep, uPA surface inh)
CCc1sc(-c2cc3ccc(O)cc3oc2=O)nc1-c1ccc(C)cc1	none (no result: MCF10A rereplic, SW480 rerep, uPA surface inh)
Cc1ccc2nc(N3CCN(C(=O)c4ccccc4F)CC3)c(C#N)cc2c1	MCF10A rereplic 12µM
CC(=O)Nc1ccc(C2=CC(=O)C[C@H](c3ccc(Cl)cc3)C2)cc1	MCF10A rereplic 18µM, SW480 rerep inconclusive
Nc1nnc(CC(=O)Nc2ccccc2)s1	none
Cc1ccc(S(=O)(=O)Nc2ccccc2-c2ccccc2)cc1	MCF10A rereplic 1.3µM, SW480 rerep 0.82µM
CC(=O)N1CCC2(CC1)C/C(=N\NC(=S)Nc1ccc(C)cc1)c1cc(O)ccc1O2	MCF10A rereplic 23.1µM
O=C1Cc2ccccc2Sc2cc(OCCCN3CCCCC3)ccc21	MCF10A rereplic inconclusive, SW480 rerep 23.1µM
O=C(CCCn1cnc([N+](=O)[O-])n1)Nc1ccc(Cl)cc1Cl	Giardia kill inconclusive
COc1ccc(-c2cc(C(=O)N3CCN(c4ncccn4)CC3)c3ccccc3n2)cc1	uPA surface inh inconclusive
COc1cccc(C2CC(=O)Nc3cc4c(cc32)OCCO4)c1OC(C)C (configuration not stated)	MCF10A rereplic inconclusive, SW480 rerep inconclusive
Cc1c(O)ccc2c(CN3CCN(C/C=C/c4ccccc4)CC3)cc(=O)oc12	none
COc1ccc(-c2nc3ccccc3s2)cc1	Giardia kill inconclusive, uPA surface inh 3.55µM
Cc1ccc(-n2[nH]c3c4c(ccc3c2=O)C(=O)c2ccccc2C4=O)cc1	none
CC(=O)NC(c1ccccc1)c1cc(Cl)c2cccnc2c1O (configuration not stated)	MCF10A rereplic inconclusive, SW480 rerep inconclusive
CCOc1ccc(S(=O)(=O)NCCC(=O)N2CC=C(c3ccccc3)CC2)cc1	MCF10A rereplic inconclusive
